Holding throughout (type): functional
Assay [1] relates to Plasmodium falciparum. Description: GSK_TCMDC: Inhibition of Plasmodium falciparum 3D7 in whole red blood cells, using parasite LDH activity as an index of growth. Test compounds present at 2uM.
The subject of assay [2] is Plasmodium falciparum. Description: GSK_TCMDC: Inhibition of Plasmodium falciparum Dd2 in whole red blood cells, using parasite LDH activity as an index of growth. Test compounds present at 2uM.
The next assay relates to HepG2. Kind of assay: GSK_TCMDC: Percent inhibition of human HepG2 cell line. Test compounds present at 10uM.

SMILES strings stand for the structures. Where “and” joins values, the source holds several entries; their conditions need not be identical. Identical values can stand only once.

What is called Inhibition is the percentage by which the read-out fell short of the control. Lower therefore signals a weak effect. In the case of `COc1ccc(C=NNc2ccnc3cc(F)c(C)cc23)c2ccccc12`, the Inhibition is on record as 100% in the assay with Plasmodium falciparum [1], 85% with Plasmodium falciparum [2] and 0% in the assay with HepG2.

As to `Cn1cc(CN2CCC(OC(c3ccccc3)c3ccc(Cl)cc3)CC2)cn1` (stereo not given), the figures for the Inhibition with Plasmodium falciparum [1], in the assay on Plasmodium falciparum [2] and with HepG2 were 94%, 61% and 39%, respectively.

For the molecule `Oc1ccc(OCc2ccccn2)cc1`, the Inhibition in the assay on Plasmodium falciparum [1] was 98%; with Plasmodium falciparum [2] it was 0%; with HepG2, 5%.

`Cc1cc(=O)c(-c2ccc(Oc3cccc(C(F)(F)F)c3)cc2)c(C)[nH]1`: the Inhibition is 97% and 96% with Plasmodium falciparum [1]; 97% and 95% in the assay on Plasmodium falciparum [2]; 8% and 14% with HepG2.

Regarding `c1ccc(-n2cncn2)cc1`, the Inhibition in the assay on Plasmodium falciparum [1] was 93%; with Plasmodium falciparum [2], 96%; in the assay on HepG2 it was 0%.

In the case of `CCCN(Cc1nnc(-c2cccs2)o1)C(=O)CSc1nnnn1-c1ccc(C)c(C)c1`, the Inhibition is 96% with Plasmodium falciparum [1], 80% with Plasmodium falciparum [2] and 0% with HepG2.

Consider `COc1ccc2c(c1C1CCN(CCCCNC(=O)c3ccc(NC(=O)c4ccc(Cl)cc4)cc3)CC1)CCCC2`, for which the Inhibition was 100% with Plasmodium falciparum [1], 99% in the assay with Plasmodium falciparum [2] and 19% with HepG2.

With `CO/C(=C\C=C\c1cc2cc(Cl)c(Cl)cc2[nH]1)C(=O)NCCCNC12CC3CC(CC(C3)C1)C2`, the Inhibition in the assay on Plasmodium falciparum [1] is recorded as 99%; in the assay on Plasmodium falciparum [2] it was 76%; with HepG2 it was 29%.

Turning to `CCc1cccc(-n2c(=O)c3cccnc3n2CC(=O)NCc2ccccc2Cl)c1`, the Inhibition in the assay with Plasmodium falciparum [1] was 98%; in the assay on Plasmodium falciparum [2], 19%; in the assay with HepG2 it was 25%.

Turning to `Cc1nn(CC(C)C)c2sc(C(=O)N3CCN(S(=O)(=O)c4ccc(C#N)cc4)CC3)cc12`, the values for the Inhibition in the assay on Plasmodium falciparum [1], with Plasmodium falciparum [2] and in the assay on HepG2 were 99%, 99% and 14%, respectively.

Regarding `CCN(CCCN1CCCCC1)c1cc(C)nc(Nc2cc(Br)ccc2C)n1.O=C(O)C(F)(F)F`, the Inhibition with Plasmodium falciparum [1] is recorded as 98%; in the assay on Plasmodium falciparum [2], 39%; in the assay with HepG2 it was 32%.

Regarding `COc1ccc2nccc([C@@H](O)CN3CCC(NCc4[nH]c5ccccc5c4F)CC3)c2c1.O=C(O)C(=O)O`, the Inhibition was determined as 100% in the assay with Plasmodium falciparum [1], 61% with Plasmodium falciparum [2] and 19% in the assay with HepG2.

Regarding `COc1ccc(CNC2CCN(C)CC2)cc1-c1ccc(S(=O)(=O)NCc2ccccc2)cc1.O=C(O)C(F)(F)F`, the Inhibition in the assay with Plasmodium falciparum [1] was 100%; in the assay with Plasmodium falciparum [2], 99%; in the assay with HepG2, 56%.

In the case of `CCOC(=O)Nc1cc(-c2csc(N=C(N)N)n2)cc([N+](=O)[O-])c1`, the Inhibition came out at 100% in the assay with Plasmodium falciparum [1], 88% in the assay on Plasmodium falciparum [2] and 12% in the assay with HepG2.

Regarding `COc1cc2nc(NCCC(C)C)n3nc(-c4ccccc4)nc3c2cc1OC`, the Inhibition with Plasmodium falciparum [1] is 94%; in the assay on Plasmodium falciparum [2] it was 97%; in the assay on HepG2, 0%.

Regarding `Cc1nc(SCC(=O)N2CCCC2=O)c2c(C)c(C)sc2n1`, the Inhibition worked out at 96% in the assay with Plasmodium falciparum [1], 0% in the assay on Plasmodium falciparum [2] and 45% with HepG2.

`O=C1CN(C(=O)CCC2CCCC2)C(c2ccc(F)cc2)c2cc(F)ccc2N1` (stereo not given): the Inhibition in the assay on Plasmodium falciparum [1] amounted to 100%; in the assay on Plasmodium falciparum [2], 75%; in the assay on HepG2, 12%.

In the case of `O=C(/C=C/c1ccc(Cl)c(Cl)c1)NCC(CCCN1CCC(c2c[nH]c3ccccc23)CC1)c1ccccc1` (stereo not given), the Inhibition in the assay on Plasmodium falciparum [1] is recorded as 100%; in the assay with Plasmodium falciparum [2] it was 46%; in the assay with HepG2, 98%.

`O=[N+]([O-])c1ccc(-n2nc(Cc3ccccc3)n(Cc3cccc(F)c3)c2=S)c(C(F)(F)F)c1`: the Inhibition with Plasmodium falciparum [1] came out at 100%; in the assay with Plasmodium falciparum [2] it was 100%; in the assay with HepG2, 4%.

Take `CN1CCC(N(Cc2ccc(-c3ccc(C(F)(F)F)cc3)cc2)C(=O)Cn2cc(Cc3cnn(C)c3)c(=O)nc2SCc2cccc(F)c2F)CC1.O=C(O)C(O)C(O)C(=O)O`: the Inhibition with Plasmodium falciparum [1] amounted to 88%; with Plasmodium falciparum [2], 91%; in the assay with HepG2 it was 68%.

These data come from ChEMBL document CHEMBL1157539, “Thousands of chemical starting points for antimalarial lead identification” (Nature, 2010).
